Measurements published in PubChem BioAssay AID1159580 (chemical genetic matrix, 2015).
“And” between values parts separate entries of the source, which are not always exact repeats. Equal entries are not always repeated. Screen size: about 5,500 compounds; about 2,000 (36%) were called active. Another 18% or so got no clear call; they are omitted. Cut-off read from the data, not from the text of the source: active = normalized growth mostly below about 0.91 (no sharp cut-off); inconclusive = no clear call, values can overlap the other calls; inactive = mostly above about 0.92. Some of the results follow.

Assay: chemical genetic growth profiling, strain panel (AID 1159580);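 note: tested at 20 µM; growth read once vehicle control cultures reached saturation at 30 °C; 1 = growth at the plate median or of vehicle wells; lower values mean less growth of the strain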
Conditions: growth OD
[1] = S. cerevisiae deletion strains, locus YBR229C, strain ROT2, hits give low values
[2] = S. cerevisiae deletion strains, locus YDL101C, strain DUN1, hits give low values
[3] = S. cerevisiae deletion strains, locus YDR150W, strain NUM1, hits give low values
[4] = S. cerevisiae deletion strains, locus YEL061C, strain CIN8, hits give low values
[5] = S. cerevisiae deletion strains, locus YGR078C, strain PAC10, hits give low values
[6] = S. cerevisiae deletion strains, locus YHR030C, strain SLT2, hits give low values
[7] = S. cerevisiae deletion strains, locus YJR043C, strain POL32, hits give low values
[8] = S. cerevisiae deletion strains, locus YJR075W, strain HOC1, hits give low values
[9] = S. cerevisiae deletion strains, locus YLR039C, strain RIC1, hits give low values
[10] = S. cerevisiae deletion strains, locus YLR262C, strain YPT6, hits give low values
[11] = S. cerevisiae deletion strains, locus YMR263W, strain SAP30, hits give low values
[12] = S. cerevisiae deletion strains, locus YMR307W, strain GAS1, hits give low values
[13] = S. cerevisiae deletion strains, locus YNL128W, strain TEP1, hits give low values
[14] = S. cerevisiae deletion strains, locus YNL322C, strain KRE1, hits give low values
[15] = S. cerevisiae deletion strains, locus YOL006C, strain TOP1, hits give low values
[16] = S. cerevisiae deletion strains, locus YPL055C, strain LGE1, hits give low values
[17] = S. cerevisiae deletion strains, locus YPL241C, strain CIN2, hits give low values
[18] = S. cerevisiae strains, strain wild type, hits give low values

Measured: normalized growth

COc1ccc(-c2ccnc(SCC(=O)NCCSCc3ccco3)n2)cc1
inactive: S. cerevisiae deletion strains, locus YAL013W, strain DEP1, hits give low values 1.01 | [1] 0.998 | S. cerevisiae deletion strains, locus YCL061C, strain MRC1, hits give low values 1.01 | [2] 1 | [3] 0.991 | [4] 1 | [5] 1.01 | [6] 1.09 | S. cerevisiae deletion strains, locus YHR087W, strain rtc3, hits give low values 0.998 | S. cerevisiae deletion strains, locus YJL187C, strain SWE1, hits give low values 1.02 | [7] 1 | [8] 0.991 | [9] 0.999 | S. cerevisiae deletion strains, locus YLR058C, strain SHM2 (second series), hits give low values 1 | S. cerevisiae deletion strains, locus YLR085C, strain ARP6, hits give low values 0.98 | [10] 1.03 | S. cerevisiae deletion strains, locus YML094W, strain GIM5, hits give low values 1 | S. cerevisiae deletion strains, locus YMR219W, strain ESC1, hits give low values 1.01 | [11] 1.01 | [12] 0.993 | [13] 0.999 | S. cerevisiae deletion strains, locus YNL153C, strain GIM3, hits give low values 1.02 | S. cerevisiae deletion strains, locus YNL298W, strain CLA4 (second series), hits give low values 1.01 | [14] 1.01 | S. cerevisiae deletion strains, locus YNR030W, strain Alg12, hits give low values 1.01 | [15] 1.03 | [16] 1.02 | [17] 1.01 | S. cerevisiae deletion strains, locus YPR135W, strain CTF4, hits give low values 1.03 | [18] 1

NCCNC(=O)c1ccc(Cl)cc1
inactive: S. cerevisiae deletion strains, locus YAL040C, strain CLN3, hits give low values 1.07 | S. cerevisiae deletion strains, locus YBR021W, strain FUR4, hits give low values 0.997 | [1] 0.994 | S. cerevisiae deletion strains, locus YCL029C, strain bik1, hits give low values 0.986 | S. cerevisiae deletion strains, locus YCL061C, strain MRC1 (second series), hits give low values 0.997 | S. cerevisiae deletion strains, locus YDL035C, strain GPR1, hits give low values 0.997 | S. cerevisiae deletion strains, locus YDL074C, strain BRE1, hits give low values 1.05 | [2] 0.994 | S. cerevisiae deletion strains, locus YDL134C, strain PPH21, hits give low values 0.98 | S. cerevisiae deletion strains, locus YDL185W, strain tfp1, hits give low values 0.984 | S. cerevisiae deletion strains, locus YDL192W, strain arf1, hits give low values 0.973 | S. cerevisiae deletion strains, locus YDR101C, strain arx1, hits give low values 1.03 | [3] 0.998 and 0.995 | S. cerevisiae deletion strains, locus YDR162C, strain NBP2, hits give low values 0.984 | S. cerevisiae deletion strains, locus YDR318W, strain mcm21, hits give low values 0.987 | S. cerevisiae deletion strains, locus YDR363W, strain ESC2, hits give low values 1.01 | S. cerevisiae deletion strains, locus YDR388W, hits give low values 0.98 | S. cerevisiae deletion strains, locus YDR502C, strain sam2, hits give low values 1 | [4] 0.99 | S. cerevisiae deletion strains, locus YER002W, strain NOP16, hits give low values 1.02 | S. cerevisiae deletion strains, locus YER110C, hits give low values 0.959 | S. cerevisiae deletion strains, locus YER155C, strain BEM2, hits give low values 0.999 | S. cerevisiae deletion strains, locus YER167W, strain BCK2, hits give low values 0.99 | S. cerevisiae deletion strains, locus YGL078C, strain dbp3, hits give low values 0.961 | S. cerevisiae deletion strains, locus YGL086W, strain mad1, hits give low values 1.01 | S. cerevisiae deletion strains, locus YGL248W, strain PDE1, hits give low values 0.996 | [5] 1.03 and 0.988 | S. cerevisiae deletion strains, locus YGR135W, strain pre9, hits give low values 0.948 | S. cerevisiae deletion strains, locus YGR252W, strain gcn5, hits give low values 0.931 | [6] 0.987 | S. cerevisiae deletion strains, locus YHR079C, strain IRE1 (second series), hits give low values 0.991 | S. cerevisiae deletion strains, locus YHR094C, strain hxt1, hits give low values 0.986 | S. cerevisiae deletion strains, locus YHR129C, strain ARP1, hits give low values 0.998 | S. cerevisiae deletion strains, locus YHR200W, strain rpn10, hits give low values 0.983 | S. cerevisiae deletion strains, locus YIL066C, strain RNR3, hits give low values 0.998 | S. cerevisiae deletion strains, locus YIL073C, strain SPO22, hits give low values 0.94 | S. cerevisiae deletion strains, locus YIL125W, strain kgd1, hits give low values 0.988 | S. cerevisiae deletion strains, locus YIR030C, strain dcg1, hits give low values 0.982 | S. cerevisiae deletion strains, locus YJL095W, strain BCK1, hits give low values 1.02 | S. cerevisiae deletion strains, locus YJL134W, strain LCB3, hits give low values 0.991 | S. cerevisiae deletion strains, locus YJL168C, strain set2, hits give low values 0.984 | S. cerevisiae deletion strains, locus YJL187C, strain SWE1 (second series), hits give low values 1 | [7] 1.02 | [8] 0.999 | S. cerevisiae deletion strains, locus YKL009W, strain mrt4, hits give low values 0.969 | S. cerevisiae deletion strains, locus YKL068W, hits give low values 0.989 | S. cerevisiae deletion strains, locus YKL085W, strain MDH1 (second series), hits give low values 1 | S. cerevisiae deletion strains, locus YKL085W, strain MDH1, hits give low values 1 | S. cerevisiae deletion strains, locus YKL190W, strain CNB1, hits give low values 0.998 | S. cerevisiae deletion strains, locus YKR001C, strain vps1, hits give low values 0.993 | [9] 1.04 | S. cerevisiae deletion strains, locus YLR058C, strain SHM2, hits give low values 0.988 | S. cerevisiae deletion strains, locus YLR102C, strain apc9, hits give low values 0.976 | [10] 0.996 | S. cerevisiae deletion strains, locus YLR268W, strain sec22, hits give low values 0.992 | S. cerevisiae deletion strains, locus YLR330W, strain CHS5, hits give low values 0.999 | S. cerevisiae deletion strains, locus YLR342W, strain FKS1 (second series), hits give low values 0.984 | S. cerevisiae deletion strains, locus YLR371W, strain rom2, hits give low values 0.991 | S. cerevisiae deletion strains, locus YLR418C, strain cdc73, hits give low values 0.975 | S. cerevisiae deletion strains, locus YML016C, strain PPZ1, hits give low values 0.991 | S. cerevisiae deletion strains, locus YML032C, strain rad52, hits give low values 0.984 | S. cerevisiae deletion strains, locus YML124C, strain tub3, hits give low values 0.99 | S. cerevisiae deletion strains, locus YMR078C, strain ctf18, hits give low values 0.967 | S. cerevisiae deletion strains, locus YMR223W, strain ubp8, hits give low values 0.958 | [11] 1.01 and 0.997 | [12] 0.984 and 0.965 | S. cerevisiae deletion strains, locus YNL067W, strain RPL9B, hits give low values 1.01 | [13] 0.984 and 0.991 | S. cerevisiae deletion strains, locus YNL175C, strain NOP13, hits give low values 0.99 | S. cerevisiae deletion strains, locus YNL197C, strain WHI3, hits give low values 0.992 | S. cerevisiae deletion strains, locus YNL224C, strain SQS1, hits give low values 0.999 | S. cerevisiae deletion strains, locus YNL233W, strain BNI4, hits give low values 1.02 | S. cerevisiae deletion strains, locus YNL250W, strain rad50, hits give low values 0.942 | S. cerevisiae deletion strains, locus YNL271C, strain bni1, hits give low values 0.983 | S. cerevisiae deletion strains, locus YNL298W, strain CLA4, hits give low values 0.96 | S. cerevisiae deletion strains, locus YNL307C, strain MCK1, hits give low values 0.981 | [14] 1.01 | S. cerevisiae deletion strains, locus YNR052C, strain pop2, hits give low values 0.974 | [15] 1.08 | S. cerevisiae deletion strains, locus YOL012C, strain htz1 1.91 | S. cerevisiae deletion strains, locus YOL147C, strain pex11, hits give low values 0.985 | S. cerevisiae deletion strains, locus YOR061W, strain CKA2, hits give low values 0.992 | S. cerevisiae deletion strains, locus YOR069W, strain VPS5, hits give low values 0.984 | S. cerevisiae deletion strains, locus YOR083W, strain WHI5 (second series), hits give low values 0.99 | S. cerevisiae deletion strains, locus YOR136W, strain idh2, hits give low values 0.993 | S. cerevisiae deletion strains, locus YOR144C, strain elg1, hits give low values 0.983 | S. cerevisiae deletion strains, locus YOR184W, strain ser1, hits give low values 0.968 | S. cerevisiae deletion strains, locus YOR316C, strain cot1, hits give low values 0.981 | [16] 1.01 | [17] 0.997 | S. cerevisiae deletion strains, locus YPR119W, strain clb2, hits give low values 0.977 | S. cerevisiae deletion strains, locus YPR141C, strain kar3, hits give low values 0.978 | S. cerevisiae deletion strains, locus YPR163C, strain tif3, hits give low values 0.987 | S. cerevisiae deletion strains, locus YPR167C, strain met16, hits give low values 0.973 | S. cerevisiae deletion strains, strain wtn01, hits give low values 0.968 | [18] 0.998
